Screens: PubChem BioAssay, several laboratories
This is a sample that favours compounds with a hit; in the whole collection about 4.3% have one here.
Wnt act: Wnt/beta-catenin pathway activators, primary screen, cell-based, plate reader, single point; 1.2% of 300,000 active; activation, % at 9.35 µM; Wnt/beta-catenin reporter cell assay, activator; AID 743398, 2014; in the data active = activation above about 30%, passing the limit was not always enough; inconclusive = no clear call, values can overlap the other calls;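 note: 0% = neutral control wells and 100% = positive control wells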
HSF1 inhib: HSF1 inhibitors in luciferase reporter cells, primary screen, cell-based, NIH3T3, luminescence; activity change, negative = inhibition, % at 7.5 µM (by protocol); AID 2098, 2009; NIH3T3-HGL HSE-luciferase, MG132-induced, luminescence 8 h; stronger effect = lower value; 0.77% of 300,000 active;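 active = more than half of replicate wells show activity change below -50%, luminescence cut by over half; inconclusive = some wells, but at most half, below -50%; inactive = no replicate well below -50%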;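 note: luciferase reports HSF-1 transcriptional activity via heat shock element; 0% = median of DMSO wells and -100% = zero luminescence signal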
MITF act: activators of MITF-driven TRPM1 promoter reporter, primary screen, cell-based, SK-MEL-5, luciferase, single point; SK-MEL-5 TRPM1-promoter luciferase, 24 h; % of positive control, neutral wells = 0; activation, % at 12.5 µM; 0.75% of 300,000 active; AID 588334, 2011;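 active = mean activation of at least 80% with every replicate also reaching 80%; inconclusive = mean reaches 80% but some replicate falls short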;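 note: 0% = neutral control wells and 100% = parthenolide positive control wells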
HSF1 activator: HSF-1 activators, primary screen, NIH3T3-HGL cells, MG132 stress, luminescence, single point | NIH3T3-HGL HSF-1 luciferase reporter, 8 h; 100% = twice DMSO control signal | activation, % at 9 µM | 1.7% of 300,000 active | AID 504408, 2011;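 active = mean replicate activation of at least 50% with a set share of replicates each reaching 50%; inconclusive = only one of those two conditions met; inactive = mean below 50% and too few replicates reaching it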;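 note: 0% = median of the neutral control wells and 100% = twice that signal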
esBAF inh: Bmi1 luciferase reporter increase in mESCs, primary screen, esBAF inhibitor project, mouse ES cells, Bmi1 luciferase knock-in, single point. 24 h; 100% = twice the neutral-well signal. reporter increase, % at 12.5 µM. 2% of 350,000 active; in the data active = activation above about 40%; inconclusive = no clear call, values can overlap the other calls;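 note: 0% = median of the plate's neutral control wells and 100% = double that signal; a rise in the Bmi1 reporter signal indicates esBAF inhibition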
SMARCA2 act: SMARCA2 (BRM) function activators, primary screen, cell-based, luminescence, high throughput; MG213 cells, MMTV-luciferase reporter, dexamethasone, overnight; activation, % at 9.1 µM; 1% of 370,000 active; in the data active = activation above about 7.8%;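 note: 0% = vehicle wells and 100% = reference activator wells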
The depositor's hits bear a star; u = inconclusive; x = no result given.

SMILES | Wnt act | HSF1 inhib | MITF act | HSF1 activator | esBAF inh | SMARCA2 act
Cn1cc(Cl)c(/C(N)=N/OC(=O)c2ccccc2C(F)(F)F)n1 | 20 | 7 | 76 | 14 | 51* | 8
COC(=O)c1ccc(NC(=O)c2nc(S(=O)(=O)Cc3cccc(C)c3)ncc2Cl)cc1 | -13 | -86* | -94 | -88 | -73 | -14
O=[N+]([O-])c1cccc(-c2nc(-c3ccccn3)no2)c1 | 18 | 20 | x | 54* | x | 5
O=c1c2ccccc2cnn1-c1nc2ccccc2[nH]1 | -33 | -83* | -93 | -85 | x | -7
CCSc1ncc(Cl)c(C(=O)Nc2ccccc2C)n1 | -3 | 10 | 7 | 55* | 0 | 5
COc1ccccc1NC(=O)N[C@@H]1CC[C@H](CC(=O)N2CCC(Cc3ccccc3)CC2)O[C@@H]1CO | x | x | x | x | 9 | x
CC(C)(C)c1csc(NC(=O)c2ccncc2)n1 | 1 | -1 | -8 | -1 | x | -6
Cc1cc(C)cc(C(=O)NC(=S)Nc2ccc3c(c2)OCCO3)c1 | 11 | 71 | 66 | 122* | x | 2
Cc1ccc(S(=O)(=O)Nc2ccc3c(c2)C(=O)N([C@@H](C)CO)C[C@H](C)[C@@H](CN(C)Cc2ccc(C(F)(F)F)cc2)OCCCC[C@H](C)O3)cc1 | x | x | x | x | 1 | x
CS(=O)(=O)Nc1ccc2c(c1)[C@@H]1C[C@@H](CC(=O)N3CCCCC3)O[C@H](CO)[C@@H]1O2 | x | x | x | x | 4 | x
OC(COc1ccc(OCc2ccccc2)cc1)CN1CCCCC1 (stereo not given) | x | 22 | 88* | 8 | 14 | 7
CC(=O)N(C)C[C@H]1Oc2ncc(-c3cccc(C#N)c3)cc2C(=O)N([C@@H](C)CO)C[C@H]1C | x | x | x | x | -1 | x
Cc1c(C(=O)Nc2ccccc2)sc2nc(-c3ccccc3)cn12 | 58* | 26 | 27 | 55* | u | 0
Cc1cc(C(=O)NCCC2=CCCCC2)ccc1[N+](=O)[O-] | x | 39 | 33 | 58* | x | 3
Cc1c(C(=O)Nc2cc(F)cc(F)c2)cnn1-c1ccccc1 | 57* | 24 | 121* | 41 | u | 4
CNC[C@H]1OCCCC[C@@H](C)Oc2ccc(NC(=O)Nc3ccccc3)cc2C(=O)N([C@@H](C)CO)C[C@H]1C | x | x | x | x | -2 | x
COCCn1c(C)nnc1SCC(=O)Nc1ccccc1[N+](=O)[O-] | 51* | x | -8 | x | x | 0
O=C(Nc1cccc2ccccc12)c1ccc2sc([C@@H]3O[C@H](CO)[C@@H](O)[C@H]3O)nc2c1 | 0 | x | x | x | 42* | 1
[O-]/[N+](=N\Nc1ccc(Cl)cc1)c1ccccc1 | 3 | x | 75 | x | 52* | 2
CN1/C(=C\C(=O)c2cccc([N+](=O)[O-])c2)Sc2ccccc21 | 21 | 28 | 19 | 44 | 75* | 6
OCCNc1c2ccccc2nc2c(F)c(F)c(F)c(F)c12 | 251* | -2 | -81 | -10 | x | 6
CCOc1ccccc1NC(=O)c1nc(S(=O)(=O)Cc2ccccc2)ncc1Cl | -15 | -83* | -77 | -83 | -64 | 1
CCCC(=O)c1ccc(N2CCCC2)c(F)c1 | 49* | 14 | 68 | 20 | u | 0
CC(=O)c1ccc(NC(=S)N2CCC(Cc3ccccc3)CC2)cc1 | 40* | 4 | 8 | -18 | x | -4
CCc1ccc(NC(=O)CSc2nc3cc(C(=O)OC)ccc3c(=O)n2CC2CCCO2)cc1 (stereo not given) | x | -4 | x | 7 | -6 | 0
SMILES | Wnt act | HSF1 inhib | MITF act | HSF1 activator | esBAF inh | SMARCA2 act
Cc1ccc(-n2nc3cc(C)c(N)cc3n2)cc1 | x | 20 | 1 | 18 | x | 2
O=C(COC(=O)Cc1ccc(S(=O)(=O)N2CCOCC2)s1)Nc1ccc([N+](=O)[O-])cc1 | -4 | x | 9 | x | -2 | 3
COCC#Cc1ccc([C@@H]2[C@H]3CN(C(=O)Nc4cc(F)ccc4F)CCCCN3[C@H]2CO)cc1 | x | x | x | x | -2 | x
CCCNC(=O)c1oc2ccc3c(c2c1C)C(=O)CC(C)(C)O3 | 59* | 52 | 89* | 59* | -15 | 3
C=CCSc1nnc(-c2sc(-c3ccccc3)nc2C)n1C | 33* | -1 | x | 25 | x | 0
C/C=C1\COC(C(=O)NCc2cccc(OC)c2OC)(C(F)(F)F)C=C1C=C1CCCCC1 (stereo not given) | -2 | 56 | 10 | 69* | -1 | -1
O=C(Nc1ccc(Cl)c(Cl)c1)c1ccc(Cn2cc(Cl)cn2)cc1 | -24 | 40 | 75 | 72* | 69* | 2
N#C/C(=C/Nc1ccccc1)c1ccsc1 | x | 9 | 18 | 17 | 12 | 4
COc1cc(CNc2ccc3[nH]c(=O)[nH]c3c2)ccc1OCc1ccccc1C | 18 | 7 | 71 | 17 | 47* | 1
CCNC(=O)C[C@H]1CC[C@@H]2[C@@H](COc3ccc(NC(C)=O)cc3C(=O)N2C)O1 | x | x | x | x | -7 | x
CCNC(=O)CNC(=O)c1nn(Cc2ccccc2)c(=O)c2ccccc12 | -2 | -71* | -12 | -76 | 2 | -1
COc1ccc(C2Nc3ccccc3C(=O)N2Cc2ccco2)cc1COc1ccc(NC(C)=O)cc1 (stereo not given) | 0 | 37 | 3 | 58* | -3 | -1
CCCNC(=O)N1[C@@H](CO)[C@@H](c2ccc(C3=CCCC3)cc2)[C@@H]1CNC(C)=O | x | x | x | x | 2 | x
COc1ccc(NC(=S)Nc2ccc(Oc3ccccc3)cc2)cc1 | x | -65* | 1 | -68 | 0 | -1
COCCCNC(=O)CCCn1c(=O)c2ccccc2n(CC(=O)Nc2c(C)cccc2C)c1=O | 0 | -1 | 6 | 16 | -3 | 1
C[C@@H]1CN([C@H](C)CO)C(=O)CCCn2cc(nn2)CO[C@H]1CN(C)Cc1ccccc1C(=O)O | x | x | x | x | -3 | x
Clc1ccc(-c2nc3ccccc3[nH]2)cn1 | 0 | 6 | 57 | 24 | 50* | 3
Clc1ccc(/C=N/Nc2nnc(-c3ncc[nH]3)c3ccccc23)cc1 | x | 15 | 6 | 16 | 22 | 2
O=C(NC[C@H]1[C@H](c2ccccc2)[C@H](CO)N1Cc1cccnc1)c1ccccn1 | x | x | x | x | -1 | x
Cc1cc(C(=O)C(C)Sc2cccc[n+]2[O-])c(C)n1-c1ccc(Cl)cc1 (stereo not given) | 6 | 14 | 20 | 9 | 62* | -3
Cc1cc(C)cc(N2Cc3ccccc3C2)c1 | -2 | -10 | 6 | -28 | 0 | 1
O=C1N/C(=C\c2ccc(O)cc2)C(O)=C1C=NCc1ccccc1 | x | 41 | 16 | 64* | 4 | 3
COc1ccc(-c2cnc3c(c2)C(=O)N([C@H](C)CO)C[C@@H](C)[C@H](CN(C)S(C)(=O)=O)O3)cc1 | x | x | x | x | 5 | x
S=C(Nc1ccc(Cl)c(Cl)c1)NC1CCCCC1 | 7 | 9 | 28 | 30 | 37 | x
